# Source: PMC12136788
# Numbering of substitutions follows the chain as printed. Over roughly 5,800 sequences, “enrichment r” has its median near 0.54; the highest 2% begin near 16. The list comes from a sample in which the highest values are over-represented; it also holds similar and randomly drawn sequences.
# B1: chr11:214995:215097:+|3pUTR|ENSG00000177963|unk|total|mutant (ssRNA)
# RNA: GGGAGUUCUACAGUCCGACGAUCCCUCCUUCCUACUGGUUCCGACUACACUUACAACAAGGAAAAUGCCCCUCGUGUGACCACCGAUUGAGAUUUAUACCACAUACCACACACCGCCACAGAAACAUCAUCUUGAAAUAAAGACAACAGAGGAUUGAGCAUCA
# B2: chr5:157162449:157163658:-|CDS|ENSG00000170613|control|control|control (ssRNA)
# RNA: GGGAGUUCUACAGUCCGACGAUCGGUCACAUCACAUGACAGAGAGGUAGAUAUCGUGGCUAAGAUGGUGGAGAAGCAAAACAUAGAGGCCAAAGUGGAGAAAGCCCAGGGUGGCCAGGAGCUGGAGAUGAUCAGUGGCACUAUCAACAGAGGAUUGAGCAUCA
# B3: chr1:234405902:234406099:-|CDS|ENSG00000059588|control|control|control (ssRNA)
# RNA: GGGAGUUCUACAGUCCGACGAUCCCUUAUAGUUGUGCUGCAGUGGUGUUUCAAUCACAAUUUUAGUGUUCGACUGUAUGCUUUAGUUGCUCUUAAGAAACUCUGGACUGUGUGUAAAGUGUUAAGUGUUGAAGAAUUUGAUGCCAACAGAGGAUUGAGCAUCA
# B4: chr6:136278143:136278257:-|CDS|ENSG00000029363|unk|total|mutant (ssRNA)
# RNA: GGGAGUUCUACAGUCCGACGAUCACAUCCGGUGAUAUUUGGCCUGGCCUUUCAGCUUAUGAUAACCGUCCCCGAUCACCCCACCGUCCUUCACCUAUUGCUACACCACCCCGUCAGAGUUCAUCUUGCUCUGAUGCUCCCAUGCAACAGAGGAUUGAGCAUCA
# B5: chr1:15430058:15430159:+|3pUTR|ENSG00000142634|msi1|FALSE|unique (ssRNA)
# RNA: GGGAGUUCUACAGUCCGACGAUCCCUGGAAGCUACGCGGACUUGCAGAGGUUUUAUUUUUUGGCCUUAGAAUCUGCAGAAAUUAGGAGGCACCGAGCCCAGCGCAGCAGCCUCGGACCCGGAUUGCGUUUGCCUUAGCGGAUACAACAGAGGAUUGAGCAUCA
# B6: ENSG00000070961:be:win_4001|3pUTR|ENSG00000070961|bound_else_gene|NA|bound_elsewhere_windowed (ssRNA)
# RNA: GGGAGUUCUACAGUCCGACGAUCAGUAAAACUGGGCAAGACAAAGAGCCCUGGAUCGUUGAAUUGAUAGUUUAAUUUCUGCUGUUGGCUGUUAAUAAUUUGGAUUAUUUAUGUUUAUAAAUGAUACAGAUCUGUUUACAAGGUCAACAGAGGAUUGAGCAUCA
# B7: ENSG00000005810:stop:overlap|stop_codon|ENSG00000005810|stop_codon|NA|stop_codon (ssRNA)
# RNA: GGGAGUUCUACAGUCCGACGAUCCACCCACUGGGGAAGAGUUUGCUCUGGGAUGUGGAGUGUGCAGAAAUGCCCACACUUUUUAGAACACGCAGAUCCUUUGUCUACAGAGAGAAAAAUUGCCUUCAUCCCCCAAGAGGAUGCCAACAGAGGAUUGAGCAUCA
# B8: chr2:105361111:105361195:-|3pUTR|ENSG00000115641|msi1_unk|total|mutant (ssRNA)
# RNA: GGGAGUUCUACAGUCCGACGAUCCUUUCUCACCCAGGCAAUCUUGCCUUCUGGUUUCUUCCAGCCACAUUGAGACUUUCUUCCCGUGCUUUUCAGUGAUACUCACGUUUGCUUAAACCCUUCCGUGCUUUGUGACCGUUCAGUCAACAGAGGAUUGAGCAUCA
# B9: chr10:62094764:62094865:+|3pUTR|ENSG00000150347|msi1|FALSE|unique (ssRNA)
# RNA: GGGAGUUCUACAGUCCGACGAUCGAUGAACUCCCCAACCCACUGUGCCCCUCCCGCAACACUACCAGUAGACUUUAGAACCAUAGUUAACUAAGUCUUUUACCUCUGAGAUACUUAAUUCUGGGAAAAUUGGUGACAAUUUUCCAACAGAGGAUUGAGCAUCA
# B10: ENSG00000071054:stop:overlap|stop_codon|ENSG00000071054|stop_codon|NA|stop_codon (ssRNA)
# RNA: GGGAGUUCUACAGUCCGACGAUCCUGGUGGCAGCAGUCAGGUUUAUUUCAUGACCUUAGGCAGGACUUCUCUUCUGAGCUGGUAGAAGCAGUGUGAUCCAGGGAUUACUGGCCUCCAGAGUCUUCAAGAUCCUGAGAACUUGGCAACAGAGGAUUGAGCAUCA
# B11: chrX:85861749:85861850:-|3pUTR|ENSG00000188419|msi1|total|mutant (ssRNA)
# RNA: GGGAGUUCUACAGUCCGACGAUCCUAAUUUAAAAUUUCAGAAAAUGCUAUUAAAGAAUUUUGAUUCAAGUAUUUAAACUGUUCCGUUAUGCAUGCUUCUUAUUAACCGAAAAUGAUAAUACCAUUCCGUUCCGUGAUCAGUAUCAACAGAGGAUUGAGCAUCA
# B12: chr5:136976780:136976881:-|3pUTR|ENSG00000152377|msi1|total|mutant (ssRNA)
# RNA: GGGAGUUCUACAGUCCGACGAUCCUUAAAUCCGCAUGUUCCAAUCCAGUCGGCAUUGCCUGAAUACAGCCGCAUCAUACCUACCGUUGGUCUCCGAUAAGAAAUGAACUACUUGAUACCGCAAAGUCCUUUGGCUUCGUAAAUCAACAGAGGAUUGAGCAUCA
# B13: chr8:9779869:9779970:+|3pUTR|ENSG00000173273|msi1|FALSE|unique (ssRNA)
# RNA: GGGAGUUCUACAGUCCGACGAUCGGAAUUUCUAGCUUUUCAAGCAGCAUAAGUAGAAUCAACAUUAGGAUGUUUUCAUGAAAUAGCAUCCUUAUACUUCUUUGAGCUUGAUGUUAGUGGCUAGACUGAUUUCCCUUUGCUCUCCAACAGAGGAUUGAGCAUCA
# B14: chr5:136976780:136976881:-|3pUTR|ENSG00000152377|msi1|FALSE|unique (ssRNA)
# RNA: B12 RNA with C31U, C32A, C69U, C70A, C83U, C84A, C93U, C94A, C118U, C119A
# B15: chrX:85861749:85861850:-|3pUTR|ENSG00000188419|msi1|FALSE|unique (ssRNA)
# RNA: B11 RNA with C83U, C84A, C126U, C127A, C131U, C132A
# B16: chr11:62152232:62152344:+|3pUTR|ENSG00000149503|unk|FALSE|unique (ssRNA)
# RNA: GGGAGUUCUACAGUCCGACGAUCUGCUCUGUAAAUAGUUGUUUUAAUUUAGCUGAAUGUUAGCAUUUUAGUCUUUGGCAUUUUAGCGUUUGGGAGGUAGAUUAAUAAAGUAUAUUCCUUCAAGCCUGCUGUUGAUACCAUGAACAACAGAGGAUUGAGCAUCA
# B17: ENSG00000070961:be:win_4401|3pUTR|ENSG00000070961|bound_else_gene|NA|bound_elsewhere_windowed (ssRNA)
# RNA: GGGAGUUCUACAGUCCGACGAUCGUUAUGACAUCUGUCCUAAUUAGUUUCUUAAAUACAUUUACUACUUAAUGGUUUUGAAGCAACUGUUUAAUUUUUAAAAUUUUUGAAAACUUGCUAAUAACCUUUUGUUCAGAAUUUAGUCAACAGAGGAUUGAGCAUCA
# B18: chr11:62152232:62152344:+|3pUTR|ENSG00000149503|unk|total|mutant (ssRNA)
# RNA: GGGAGUUCUACAGUCCGACGAUCUGCUCUGUAAACCGUUGUUUUAAUUCCGCUGAAUGUCCGCAUUUCCGUCUUUGGCAUUUCCGCGUUUGGGAGGCCGAUUAAUAAAGUAUAUUCCUUCAAGCCUGCUGUUGAUACCAUGAACAACAGAGGAUUGAGCAUCA
# B19: ENSG00000198589:be:win_9701|3pUTR|ENSG00000198589|bound_else_gene|NA|bound_elsewhere_windowed (ssRNA)
# RNA: GGGAGUUCUACAGUCCGACGAUCCAAGGAUUUGGAAUGAACAAUUCAGUUUGACAGAAAAAGCUGAAUAAAAUGGCAUCUGUAAUUGAAUUGUUGGAAAUGCCUUUUUUGCUCCUAAAUUUUAAACAUCAUUAAUAAAAUAAUCAACAGAGGAUUGAGCAUCA
# B20: ENSG00000013293:stop:overlap|stop_codon|ENSG00000013293|stop_codon|NA|stop_codon (ssRNA)
# RNA: GGGAGUUCUACAGUCCGACGAUCAACACAAACAGAACUCAGAGGCCCUGAUUGCAAAUGAUGAGUUAGAUUACUCUCCAGAGUAGGAGAAACACACAAGUGGGUAGAAAUGGUGAUGACUGAUUUUCAGUAACUUAACCUGUGCAACAGAGGAUUGAGCAUCA
# B21: chr10:99876058:99876159:-|3pUTR|ENSG00000107554|msi1|FALSE|bound_elsewhere (ssRNA)
# RNA: GGGAGUUCUACAGUCCGACGAUCUUGAGCCUAAUGGAAGACUGGAUGUCUUUCUUCUUCAUCCAAGCACCCUAAUGACUGUUUAGUUACAUCCAUAGAUGCAGACAACAUAACACCUGUGACUUACUUGAAUUGGGAUAAGCCCAACAGAGGAUUGAGCAUCA
# B22: ENSG00000107021:stop:overlap|stop_codon|ENSG00000107021|stop_codon|NA|stop_codon (ssRNA)
# RNA: GGGAGUUCUACAGUCCGACGAUCACCCCAUCACAGAUGUCUGCCAGAUCCUGCAGAAAGCCAAGGAGCUCCAAGACUCAAAGUAGCCCGGCGGCAAGAGGCCCAUGUUCCGGAGAGAAGCCUCCCGACCCUGUGCCCUGGCUCCAACAGAGGAUUGAGCAUCA
# Target: MSI1 full-length (mouse, UniProt Q61474 1-362)
# Experiment: nsRBNS (natural sequence RNA bind-n-seq); RBNS binding buffer (assumed for nsRBNS): 25 mM Tris pH 7.5, 150 mM KCl, 3 mM MgCl2, 0.01% Triton X-100, 500 ug/ml BSA, 20 U/ml SUPERase-In, 4 C; UNK is unkempt and MSI1 is Musashi-1; names of the RNAs are library labels; protein concentration not given here; high values mean tight binding
# Sequence of MSI1 full-length (Q61474 whole entry): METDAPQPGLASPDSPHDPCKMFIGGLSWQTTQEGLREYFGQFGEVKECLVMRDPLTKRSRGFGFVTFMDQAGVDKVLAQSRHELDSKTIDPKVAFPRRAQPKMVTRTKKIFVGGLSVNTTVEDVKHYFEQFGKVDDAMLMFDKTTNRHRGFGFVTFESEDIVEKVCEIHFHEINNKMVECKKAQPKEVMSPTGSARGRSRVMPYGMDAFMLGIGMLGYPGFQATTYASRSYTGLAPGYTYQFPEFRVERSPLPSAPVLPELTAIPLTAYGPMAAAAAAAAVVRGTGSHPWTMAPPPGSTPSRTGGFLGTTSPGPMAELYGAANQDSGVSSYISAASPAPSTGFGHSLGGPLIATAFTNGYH
row,Binder,binding signal [enrichment R]
1,B1,0.839
2,B2,0.709
3,B3,0.964
4,B4,0.739
5,B5,0.989
6,B6,0.47
7,B7,0.439
8,B8,0.426
9,B9,12.5
10,B10,0.605
11,B11,0.789
12,B12,0.478
13,B13,0.275
14,B14,71.2
15,B15,54.6
16,B16,70
17,B17,3.8
18,B18,0.406
19,B19,0.605
20,B20,18.5
21,B21,0.725
22,B22,0.38
